Source: PubChem BioAssay
KAT2A inh = GCN5L2 (KAT2A) acetyltransferase inhibition | AID 504327 | Potency, µM (series often up to 58.9 µM), for the others: top-dose activity change, negative = inhibition, hits mostly inhibitors | Q92830 | GCN5L2 HAT assay, ThioGlo1 CoA-SH fluorescence | 390,000 compounds, 0.21% hits
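Titration-based screen in which CoA formation is detected via maleimide probe ThioGlo1 (50uM) turning fluorescent on thiol reaction; substrates H3(1-25) 75uM and acetyl-CoA 70uM, GCN5L2 20nM, 20 min incubation at room temperature.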
VDR inhibitor = blocks the human vitamin D receptor. 400,000 compounds, 0.93% hits. VDR-SRC2-3 peptide fluorescence polarization, 2 h. P11473. Potency, µM, without a hit: max response, negative = inhibition, actives largely listed as inhibitors. AID 504847
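Signal is fluorescence polarization, reporting how far test compounds block the interaction of VDR with the SRC2-3 coregulator peptide after a 2 h room-temperature incubation.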
TDP1 inh = blocks human tyrosyl-DNA phosphodiesterase 1; recombinant TDP1, AlphaScreen DNA substrate cleavage; Potency, µM (highest dose often 130 µM), without a hit: top-dose activity change, negative = inhibition, actives largely listed as inhibitors; 350,000 compounds, 0.28% hits; AID 485290; further: nearly all actives have a fitted effect of over 40% in size
Target sequence (Q9NUW8 whole entry, looked up): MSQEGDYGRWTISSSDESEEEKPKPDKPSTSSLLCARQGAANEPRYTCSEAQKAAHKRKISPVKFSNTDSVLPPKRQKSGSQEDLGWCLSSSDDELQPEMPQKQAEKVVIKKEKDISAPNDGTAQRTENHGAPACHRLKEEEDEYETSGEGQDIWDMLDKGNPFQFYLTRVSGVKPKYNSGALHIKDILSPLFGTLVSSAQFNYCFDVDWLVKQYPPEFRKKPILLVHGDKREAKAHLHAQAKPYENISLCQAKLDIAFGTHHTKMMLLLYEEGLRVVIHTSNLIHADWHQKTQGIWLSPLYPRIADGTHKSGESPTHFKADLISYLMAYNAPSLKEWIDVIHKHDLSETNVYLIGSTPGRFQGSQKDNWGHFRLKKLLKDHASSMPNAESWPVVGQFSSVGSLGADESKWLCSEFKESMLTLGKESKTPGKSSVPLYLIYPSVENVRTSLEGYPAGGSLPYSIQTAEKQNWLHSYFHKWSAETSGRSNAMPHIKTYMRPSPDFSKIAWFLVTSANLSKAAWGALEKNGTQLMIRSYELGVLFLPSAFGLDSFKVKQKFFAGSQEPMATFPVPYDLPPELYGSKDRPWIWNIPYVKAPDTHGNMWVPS
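Signal: AlphaScreen proximity between streptavidin donor and anti-FITC acceptor beads on intact substrate. Reaction: Tdp1 1 nM, substrate 15 nM final, 5 min RT after 15 min compound preincubation.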
TDP1 cell CPT = growth inhibition of DT40 Tdp1-/-;hTDP1 cells with camptothecin (screen for TDP1 inhibitors) | chicken DT40 Tdp1-/-;hTDP1 cells + 20 nM CPT, ATP luminescence, 48 h | Potency, µM (highest dose often 46.2 µM), inactives show at the highest dose activity change, negative = growth inhibition, usual class: inhibitors | 420,000 compounds, 12% hits | AID 686979; further: nearly all actives have a fitted effect of over 55% in size
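Chicken DT40 Tdp1-/- cells stably complemented with human TDP1 were seeded at 400 cells/well in medium containing 20 nM camptothecin, exposed to pin-transferred compounds, and grown at 37 °C for at least 48 hr. Viability was read as ATP luminescence.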
PLK1 PBD block = inhibitors of human PLK1 polo-box domain binding | P53350 | Plk1 PBD binding of FITC phosphopeptide, fluorescence polarization | Potency, µM, without a hit: max response, negative = inhibition, hits mostly inhibitors | 360,000 compounds, 2.8% hits; further: series mostly up to about 57 µM; nearly all actives have a fitted effect of over 65% in size
DT40 TDP1 no CPT = qHTS for Inhibitors of human tyrosyl-DNA phosphodiesterase 1 (TDP1): qHTS in cells in absence of CPT; DT40 Tdp1-/- hTDP1 cells, no CPT, ATP luminescence, 48 h; Potency, µM (highest dose often 46.2 µM), inactives show at the top dose activity change, negative = growth inhibition, hits mostly inhibitors; 420,000 compounds, 15% hits; AID 686978, 2013; further: nearly all actives have a fitted effect of over 55% in size
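Growth kinetics read by CellTiter-Glo luminescence after ≥48 hr at 37 °C. Cells: DT40 Tdp1-/- stably carrying human TDP1, 400 per well, compound exposure in the absence of CPT (DMSO vehicle).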
The depositor's hits bear a star; [ ] = dose if it differs, or a comment. Rows were chosen to be rich in hits. Some 18% of all compounds tested hit in one or more screens of this group. The call rests on the fitted dose curve; in most records, active means well fitted curve in the direction sought with a large enough effect; inconclusive means small, poorly fitted or top-dose-only effect, or another doubt; inactive means no such curve, though single readings can be large; an effect the other way counts as inactive or inconclusive. On the % scale 0 is the no-effect control and ±100 the full control effect; potency means the concentration at half of the fitted maximal effect.

Cc1cccc(Nc2nc3ccccc3n3c(N)nnc23)c1 was read as KAT2A inh -6%, VDR inhibitor -8%, TDP1 cell CPT 6% and DT40 TDP1 no CPT -30%.
Cc1c(C=O)c(=O)n(-c2ccccc2)n1-c1ccccc1 was read as KAT2A inh -4%, VDR inhibitor -3%, TDP1 inh 0%, TDP1 cell CPT -15%, PLK1 PBD block -7% and DT40 TDP1 no CPT -25%.
OC(c1cccc(Cl)c1)c1nc(/C=C/c2ccc(C(F)(F)F)cc2)cs1 (configuration not stated) was read as TDP1 cell CPT 23µM*, PLK1 PBD block -6% and DT40 TDP1 no CPT inconclusive.
O=C(NCc1ccc(F)cc1)C1CCC(CNS(=O)(=O)c2ccccc2)CC1 (configuration not stated) was read as KAT2A inh 21%, VDR inhibitor inconclusive, TDP1 cell CPT inconclusive, PLK1 PBD block 27µM* and DT40 TDP1 no CPT inconclusive.
For Cc1ccc(C(=O)CCC(=O)Nc2cccc(C(F)(F)F)c2)cc1C the results were VDR inhibitor 2%, TDP1 cell CPT 14%, PLK1 PBD block 8% and DT40 TDP1 no CPT 9%.
Cn1c(=O)n(C)c2cc(N3CCOCC3)c(NC(=O)c3cccc(Cl)c3)cc21 was read as KAT2A inh 2%, VDR inhibitor -5%, TDP1 inh 2%, TDP1 cell CPT 12%, PLK1 PBD block -14% and DT40 TDP1 no CPT 26%.
Screening CCCCCCCCC(c1nc2ccccc2[nH]1)N1CCN=C1c1cc2ccccc2[nH]1 (configuration not stated) returned TDP1 cell CPT 7.3µM*, PLK1 PBD block 5% and DT40 TDP1 no CPT 6.5µM*.
Cc1cc2nc(-c3ccc(SCC(=O)N4CCc5ccccc54)nc3)[nH]c2cc1C was read as KAT2A inh -12%, VDR inhibitor 1%, TDP1 inh -9%, TDP1 cell CPT 9.2µM*, PLK1 PBD block -12% and DT40 TDP1 no CPT 23µM*.
Screening Oc1c(C(c2ccccc2Cl)N2CCN(Cc3ccccc3)CC2)sc2nc(-c3ccco3)nn12 (configuration not stated) returned KAT2A inh -2%, VDR inhibitor 9%, TDP1 inh 10%, TDP1 cell CPT inconclusive and DT40 TDP1 no CPT inconclusive.
For COc1ccc(-c2cc(C(F)F)n3ncc(C(=O)n4ccnc4C)c3n2)cc1 the results were KAT2A inh -25%, VDR inhibitor inconclusive, TDP1 inh 8%, TDP1 cell CPT 15µM*, PLK1 PBD block -16% and DT40 TDP1 no CPT 18µM*.
Screening COC(=O)c1cc(C)ccc1/C=C1/Cc2c(C)cc(C)cc2C1=O returned VDR inhibitor -6%, TDP1 cell CPT 9.2µM*, PLK1 PBD block 3% and DT40 TDP1 no CPT inconclusive.
`Cc1c(C(C)NC(=O)c2cc(COc3cccc4cnccc34)on2)cnn1C` (configuration not stated) gave KAT2A inh -7%, VDR inhibitor -9%, TDP1 inh 4%, TDP1 cell CPT 23µM*, PLK1 PBD block -2% and DT40 TDP1 no CPT 13µM*.
Screening COc1ccc(C(=O)C2CCCN(C(=O)c3csc(C(C)=O)c3)C2)c(C)c1 (configuration not stated) returned KAT2A inh 2%, VDR inhibitor -25%, TDP1 inh 3%, TDP1 cell CPT inconclusive, PLK1 PBD block inconclusive and DT40 TDP1 no CPT -18%.
Screening CCOc1ccc(-n2c(SCc3ccc([N+](=O)[O-])cc3)nnc2-c2ccc(OC)cc2)cc1 returned KAT2A inh -9%, VDR inhibitor -22%, TDP1 inh 14%, TDP1 cell CPT 18µM*, PLK1 PBD block -10% and DT40 TDP1 no CPT 29µM*.
For Cn1c(C2=C(O)CN(Cc3ccccc3)C2=N)nc2ccccc21 the results were KAT2A inh -2%, VDR inhibitor -1%, TDP1 inh 5%, TDP1 cell CPT -4%, PLK1 PBD block -13% and DT40 TDP1 no CPT 2%.
For COc1ccccc1-n1nnnc1SCC(=O)N(C)C1CCS(=O)(=O)C1 (configuration not stated) the results were KAT2A inh -7%, VDR inhibitor -9%, TDP1 inh 0%, TDP1 cell CPT -7%, PLK1 PBD block 2% and DT40 TDP1 no CPT 16%.
Screening Cc1cc(C(=O)N2CCCC(N3CCN(c4cccc(C(F)(F)F)c4)CC3)C2)nn1C (configuration not stated) returned KAT2A inh -3%, VDR inhibitor 5%, TDP1 inh 3%, TDP1 cell CPT inconclusive, PLK1 PBD block -10% and DT40 TDP1 no CPT inconclusive.
O=S(=O)(NC[C@@H]1CCC[C@H](CNS(=O)(=O)c2c(F)cccc2F)C1)c1ccc2c(c1)OCCO2 was read as KAT2A inh -6%.
Screening CN(C)c1ccc(-c2ccc3ccccc3n2)cc1 returned TDP1 cell CPT -17% and DT40 TDP1 no CPT -24%.
Screening Cc1ccc(-n2nnnc2Sc2nc([N+](=O)[O-])nn2C)cc1 returned KAT2A inh 36%, VDR inhibitor 2%, TDP1 inh -1%, TDP1 cell CPT inconclusive, PLK1 PBD block 1% and DT40 TDP1 no CPT inconclusive.
Screening COc1ccc2c(CN(Cc3ccccc3)Cc3ccccc3)cc(=O)oc2c1 returned TDP1 cell CPT 16µM*, PLK1 PBD block 0% and DT40 TDP1 no CPT inconclusive.
For COC(=O)C1=C(C(=O)OC)[C@@H]2Nc3ccccc3[C@@]23C[C@@H](C(=O)OC)N(S(=O)(=O)c2cccs2)C3=N1 the results were TDP1 inh 11%[21 µM].
CC(NC(=O)c1cc(COc2cccc(C(F)(F)F)c2)on1)c1nccs1 (configuration not stated) was read as KAT2A inh inconclusive, VDR inhibitor 17%, TDP1 inh 1%, TDP1 cell CPT -7%, PLK1 PBD block -3% and DT40 TDP1 no CPT inconclusive.
For COc1ccc(NC(=O)C2Cc3c(-c4ccccc4Oc4ccccc4)ccnc3O2)cc1OC (configuration not stated) the results were TDP1 cell CPT 9.2µM*, PLK1 PBD block 3% and DT40 TDP1 no CPT 16µM*.
Cc1ccc(OCc2n[nH]c(=S)n2Cc2ccccc2)cc1 was read as KAT2A inh -5%, VDR inhibitor 3%, TDP1 inh 5%, TDP1 cell CPT -2%, PLK1 PBD block -17% and DT40 TDP1 no CPT -12%.
`CCc1ccc(-c2nc(CN3CCCC(C(=O)NCc4ccccc4Cl)C3)c(C)o2)cc1` (configuration not stated) gave KAT2A inh -9%, VDR inhibitor -4%, TDP1 inh 7%, TDP1 cell CPT 6.5µM* and DT40 TDP1 no CPT 4.6µM*.
`NC1=NC(=O)/C(=C/c2cc(Br)c(O)c(Br)c2)S1` gave KAT2A inh -10%, VDR inhibitor -12%, TDP1 cell CPT 3%, PLK1 PBD block -1% and DT40 TDP1 no CPT 0%.
